For 25 compounds, growth results are on record in PubChem BioAssay (NCI).

Holding throughout (assay): NCI-60 one-dose screen, 48 h (100 = growth as untreated, 0 = no growth, -100 = all killed)
Holding throughout (conditions): 10 µM unless noted

In test [1] the test system is HCT-15 colon.
The test system of test [2] is HT29 colon.
The test system of test [3] is SNB-75 CNS.
The subject of test [4] is SNB-19 CNS.
Test [5] has as its system U251 CNS.
The subject of test [6] is PC-3 prostate.
Test [7] has as its system SK-MEL-5 melanoma.
In test [8] the test system is UACC-62 melanoma.
Test [9] has as its system LOX IMVI melanoma.
Test [10] relates to SK-MEL-28 melanoma.

The panel holds about 83,000 compounds, 20% with a hit somewhere; the sample as a whole holds those more often.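 Cell lines were cultured in 96-well plates, exposed to a single compound concentration, and assessed for percent growth 48 hours later.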 Unmarked numbers belong to inactive results. Activity calls are given as the source filed them. How the source made its calls: active means growth percent below 10; inactive means the rest.

On to `CC(=O)O[C@H]1CC[C@]2(C)[C@H]3CC[C@]4(C)[C@@H](OC(C)=O)CC[C@H]4[C@@H]3[C@@H](C)[C@]2(O)C1`, for which the growth in test [1] is 108%; in test [2] it was 106%; in test [3], 92.5%; in test [4], 111%; in [5] it was 111%; in [6], 89.6%. The growth is 106% in test [7], 98.4% in [8], 96.8% in test [9] and 117% in test [10].
With `CN1CC(CNC(=O)OCc2ccccc2)CC2c3cccc4c3c(cn4C)CC21` (stereo not given), the growth was 8.29% (active) in test [1]; 5.34% (active) in test [2]; 20.6% in [3]; 57.8% in [4]; 13.6% in [5]; 40% in test [6]. Also, the growth in [7] is -97.8% (active); in test [8], 5.67% (active); in [9], -37.4% (active); in test [10] it was -41.1% (active).
For the compound `COc1ccc2nc(NC(=O)COc3cc(/C=C\c4cc(OC)c(OC)c(OC)c4)ccc3OC)sc2c1`, the growth in [1] is 15.5%; in [2], 10.3%; in test [3], -5.27% (active); in [4] it was 31.5%; in test [5], 20.4%; in test [6], 30.4%. In addition, the growth in test [7] was 10.8%; in test [8], 33.8%; in test [9], 8.81% (active); in test [10], 43.5%.
Consider `NC(=O)CNc1ccc([As]=[As]c2ccc(NCC(N)=O)cc2)cc1` (stereo not given), for which the growth in test [1] was 44.1%; in test [2], 38.9%; in [3], 24.5%; in test [4] it was 48.6%; in [5] it was 12%; in test [6], 58.3%. Further, the growth was 23.7% in [7], 26.1% in test [8], 26.2% in test [9] and 74.6% in [10].
On to `CC12CCC(O)CC1=CCC1C2CCC2(C)C(O)CCC12` (stereo not given), for which the growth is 105% in test [1]; 101% in test [2]; 88% in [3]; 86.7% in test [4]; 105% in test [5]; 94.1% in [6]. The growth in test [7] was 98.2%; in test [8], 102%; in [9], 99.5%; in test [10], 106%.
`CNC(=O)Oc1ccc2c(c1)OCO2`: the growth in test [1] was 101%; in test [2] it was 104%; in test [3] it was 98.6%; in test [4], 98.9%; in test [5], 99%; in test [6], 102%. Besides, the growth in test [7] is 101%; in test [8], 99.4%; in test [9], 103%; in test [10] it was 108%.
Consider `CCC(C)(C)[C@H](NC(=O)[C@H]1CCCCN1C)C(=O)N(C)[C@H](C[C@@H](OC(C)=O)c1nc(C(=O)N[C@@H](Cc2ccccc2)C[C@H](C)C(=O)O)cs1)C(C)C`, for which the growth in [1] was 6.87% (active); in [2] it was -2.9% (active); in [3] it was 6.25% (active); in test [4] it was 17.8%; in [5] it was 12.1%; in [6] it was 24.9%. In addition, the growth in test [7] is -18.1% (active); in test [8], 30.9%; in test [9], 16.1%; in [10] it was 44.6%.
`COC[C@@H]1C[C@@]2(C)[C@@H](CC[C@@H]3[C@@H]2CC[C@@]2(C)[C@H]3CC[C@]2(C)O)CC1=O`: the growth in [1] was 94.8%; in test [2] it was 83.4%; in test [3], 90.4%; in test [4], 113%; in [5] it was 93.7%; in [6] it was 96.8%. In addition, the growth was 106% in [7], 100% in [8], 95.2% in [9] and 96.4% in test [10].
Regarding `CCOC(=O)c1c(C)n(Cc2ccccc2)c2cc(CN(C)C)c(O)cc12`, the growth in [1] is 63.4%; in [2] it was 37%; in [3], 50.5%; in [4] it was 72.2%; in test [5], 67.8%; in test [6], 57.4%. The growth is 82.5% in test [7], 58.4% in test [8], 28.8% in test [9] and 80.2% in [10].
On to `COC(=O)N[C@H]1CCc2c(Br)c(OC)c(OC)c(OC)c2-c2ccc(SC)c(=O)cc21`, for which the growth in test [1] was 7.69% (active); in test [2], 12%; in [3], 29.1%; in test [4] it was 28.2%; in [5], 21.4%; in test [6], 21.7%. Further, the growth in [7] is -44.6% (active); in [8], 38.6%; in [9], 12.1%; in test [10], 66.9%.
With `COc1cc2ncnc(Nc3ccc(F)c(Cl)c3)c2cc1OCC(=O)N1CCN(C)CC1`, the growth in [1] was 93.4%; in [2] it was 90.6%; in test [3], 92.2%; in test [4], 79.6%; in test [5], 101%; in [6], 86%. In addition, the growth in test [7] is 97.5%; in [8] it was 98.1%; in test [9] it was 91.5%; in [10] it was 102%.
For `O=C1NC(=O)C(=Cc2cccn2CCCCCn2c3ccccc3c(=O)c3ccccc32)C(=O)N1`, the growth is 92.8% in test [1]; 103% in test [2]; 101% in [3]; 101% in [4]; 96.8% in [5]; 91% in test [6]. Moreover, the growth was 98.6% in test [7], 90.7% in [8], 95.3% in test [9] and 111% in test [10].
Take `COC(=O)[C@@H](C)C[C@H](Cc1ccccc1)NC(=O)c1csc([C@@H](C[C@H](C(C)C)N(C)C(=O)[C@@H](NC(=O)[C@H]2CCCN2C)C2CC2)OC(C)=O)n1`: the growth is 18.3% in test [1]; 6.25% (active) in test [2]; 28.9% in test [3]; 75.6% in test [4]; 8.67% (active) in test [5]; 8.37% (active) in test [6]. For the same compound, the growth in test [7] was -52.1% (active); in test [8], 41.2%; in [9], 15%; in test [10], 56.4%.
As for `Nc1ncnc2n[nH]nc12`, the growth in test [1] is 63.4%; in [2], 79.7%; in test [3], 90.6%; in [4] it was 93.5%; in test [5] it was 70.1%; in test [6], 64.5%. Besides, the growth in test [7] was 72.5%; in [8], 46.7%; in test [9], 43.9%; in [10], 87.6%.
Turning to `CCOC(=O)N[C@H]1CCc2c(Br)c(OC)c(OC)c(OC)c2-c2ccc(SC)c(=O)cc21`, the growth is 8.88% (active) in test [1]; 13.1% in [2]; 17.2% in test [3]; 28.7% in test [4]; 19.7% in test [5]; 24.2% in test [6]. Besides, the growth is -23.4% (active) in test [7], 38.7% in [8], 9.29% (active) in test [9] and 56.8% in [10].
For `CC1=C(CCCOC(=O)[C@H](N)CC(C)C)C2=C(C)C3(CC3)[C@@](C)(O)C(=O)C2=C1`, the growth in test [1] is 4.16% (active); in test [2], 12.6%; in test [3], -7.8% (active); in test [4], 45.4%; in [5], 35.9%; in [6], 28.5%. Further, the growth was -67.6% (active) in test [7], 11.3% in test [8], 41.8% in test [9] and 33.8% in [10].
As for `CC(=O)OC[C@]1(C)C=C2C(=O)[C@](C)(O)C3(CC3)C(C)=C2[C@H]1O`, the growth is -8.75% (active) in test [1]; -12% (active) in test [2]; -91.5% (active) in test [3]; -16.5% (active) in test [4]; 1.39% (active) in [5]; -15.6% (active) in test [6]. The growth in [7] was -62% (active); in [8] it was -84.4% (active); in test [9], -30.3% (active); in test [10], -56% (active).
In the case of `Nc1ccc2c(c1)Cc1cc(Br)ccc1-2`, the growth in test [1] was 101%; in test [2] it was 119%; in [3], 76.6%; in test [4], 101%; in test [5] it was 104%; in test [6] it was 89.6%. Also, the growth in test [7] is 104%; in test [8], 88.8%; in test [9] it was 94.2%; in test [10], 116%.
In the case of `COc1ccc(/C(C)=C(\c2ccc(OCCN3CCOCC3)cc2)c2ccc(OC(=O)Cc3ccccc3)cc2)cc1`, the growth in test [1] is 98.5%; in test [2], 92.4%; in test [3] it was 121%; in test [4], 111%; in [5] it was 102%; in test [6], 94.5%. Also, the growth in [7] is 106%; in [8], 106%; in test [9] it was 103%; in test [10], 108%.
`CN1C(=O)C23CC4(C56CC78SSC(CO)(C(=O)N7C5Nc5ccccc56)N(C)C8=O)c5ccccc5NC4N2C(=O)C1(CO)SS3` (stereo not given): the growth in [1] was -82.3% (active); in test [2], -77.3% (active); in test [3], -100% (active); in test [4], -98.3% (active); in test [5], -100% (active); in test [6], -99.5% (active). The growth was -95% (active) in test [7], -95.6% (active) in [8], -93.6% (active) in [9] and -90.6% (active) in test [10].
Regarding `CC(=O)O[C@H](C[C@H](C(C)C)N(C)C(=O)[C@@H](NC(=O)[C@H]1CCCCN1C)C(C)C)c1nc(C(=O)N[C@@H](Cc2ccccc2)C[C@H](C)C(=O)O)c(C)s1`, the growth in test [1] is 16.5%; in test [2], 3.99% (active); in [3] it was 49.6%; in test [4], 38.5%; in test [5] it was 8.94% (active); in test [6], 21.3%. In addition, the growth was -33.1% (active) in [7], 48.1% in [8], 26.6% in test [9] and 62.7% in test [10].
For `NC(N)=N/N=C\c1c[nH]c2ccc(Br)cc12`, the growth in test [1] was 105%; in test [2], 92.3%; in test [3] it was 72.6%; in test [4] it was 67.1%; in test [5] it was 32.9%; in [6], 72.2%. The growth in test [7] is 67.6%; in [8], 101%; in test [9], 93.7%; in test [10], 100%.
As for `COC(=O)CC12CC(NC(=O)c3csc([C@@H](C[C@H](C(C)C)N(C)C(=O)[C@@H](NC(=O)[C@H]4CCCCN4C)C(C)C)OC(C)=O)n3)(C1)C2`, the growth was 11.8% in test [1]; 5.49% (active) in test [2]; 59% in test [3]; 37.8% in [4]; 17.3% in [5]; 30.2% in test [6]. In addition, the growth in test [7] is -30.2% (active); in test [8] it was 49.7%; in [9], 23.3%; in test [10], 59.4%.
With `CCCCOc1ccc(C(N)Cc2ccccc2)cc1` (stereo not given), the growth in test [1] is 84.9%; in test [2], 75.4%; in [3], 71.2%; in test [4], 97%; in test [5], 88.1%; in test [6], 79.5%. Also, the growth in test [7] is 92.8%; in test [8] it was 105%; in [9], 80%; in [10], 105%.
For `CCn1nccc1NC(=O)C(=O)c1cn(Cc2ccc(F)cc2)c2cccc(OC)c12`, the growth in test [1] is 91.8%; in test [2], 112%; in test [3], 91%; in [4] it was 90.9%; in test [5], 92.1%; in test [6], 90.6%. The growth in [7] was 87.3%; in test [8], 78.4%; in test [9], 84.2%; in test [10], 107%.
